# The list is a sample of the results.
# aSyn UTR act = Activators via SNCA 5'UTR binding, MLPCN. alpha-synuclein 5'UTR reporter, activators screen. activity score, % (tested at 7.5 µM), hits read low. 300,000 tested, 7.1% active; in the data active = activity score below about -60%
# Starred values were filed as active, the others as inactive.
SMILES,aSyn UTR act
Clc1ccc(-c2nnc(-c3ccccc3)c(N3CCSCC3)n2)cc1,-62.4*
C/C(O)=C(\N=Nc1cc(C)ccc1O)C(N)=O,-65.5*
Cc1ccsc1/C=N/NC(=O)c1ccc([N+](=O)[O-])cc1,-88.0*
O=C(NCCc1ccccc1)c1ccc(Cl)cc1[N+](=O)[O-],-166.8*
Oc1ccc2c(c1)oc1cc(O)ccc12,-177.6*
Cc1cc(=O)n(C(NC(=O)c2ccccc2)C(=O)c2ccccc2)cn1 (stereo not drawn),-84.1*
COc1cc(/C=N/NC(=O)c2ccccn2)cc2c1OCO2,-95.4*
CSc1nc2sc(-c3ccccc3)cc2c(=O)n1N,-74.2*
Nc1nccc(/C=C/c2c(F)cccc2Cl)n1,-102.8*
CCOc1ccc(NC(=O)c2[nH]c(C)c(C(C)=O)c2C)cc1,-76.3*
O=C(Nc1ccc2c(c1)OCCO2)c1cc2sccc2n1Cc1ccccc1,-102.4*
CC(C)(C)c1cc(NC(=O)Nc2ccccc2)no1,-196.7*
COc1ccc(-c2cn3cccnc3n2)cc1NS(=O)(=O)c1ccccc1,-98.0*
O=c1c2ccccc2sc2ccc(C#CC3(O)CCCCC3)cc12,103.8
CCc1ccc(NC(=O)C(=S)NC2CCCCC2)cc1,-177.5*
N#CC1(c2ccc(NC(=O)c3ccccc3)cc2)CCCC1,-89.4*
CCC1CC(C(=O)Nc2ccccc2)C(=O)O1 (stereo not drawn),-64.4*
Cc1ccc(C2NC(=O)c3c(sc(C)c3C)N2)c(O)c1 (stereo not drawn),-233.6*
C(=N\Nc1nc(-c2ccccc2)cs1)/c1ccncc1,-229.6*
Cc1ccc(NC(=O)/C=C/c2ccc([N+](=O)[O-])s2)cc1,-212.4*
O=C(N/N=C/c1ccc(Cl)cc1)c1ccc2c(c1)OCO2,-396.3*
O=C(NC(=S)Nc1ccc(Br)cn1)c1cccs1,-172.5*
COc1nc(Nc2nc3ccccc3c(=O)[nH]2)nc2ccc(C)cc12,89.9
S=C(N/N=C/c1ccccc1Cl)Nc1ccccc1,-106.3*
C/C(=N\NC(=O)C(N)=O)c1ccc(NC(=O)c2cccs2)cc1,-140.2*
SMILES,aSyn UTR act
Cc1ccc(CS(=O)(=O)c2ncc(Cl)c(C(=O)Nc3ccc(OC(F)F)cc3)n2)cc1,61.4
COc1ccccc1N1CCN(C(=O)C2c3ccccc3Oc3ccccc32)CC1,80.9
Cc1ccccc1-c1nc(-c2ccc(NC(=O)c3ccc4c(c3)OCO4)cc2)no1,-70.8*
CCOc1ccc(NC(=O)NCc2cccn2C)cc1,-86.8*
CC(C)=CC(=O)Nc1nnc(-c2ccccc2)s1,-187.2*
O=C(COc1ccc(Cl)cc1)Nc1ccc(Cl)cn1,-125.3*
CC(C)(C)OC(=O)N/N=C/c1c[nH]c2ccccc12,-139.7*
O=C(COc1ccccc1)NCCSc1ccccc1,-99.4*
c1ccc(CCNc2ncnc3nc[nH]c23)cc1,-113.0*
Cc1ccc(/C=C2\SC(=S)N(CCCC(=O)Nc3ccccc3C(=O)O)C2=O)cc1,67.6
O=[N+]([O-])c1ccc(NNC(=S)Nc2ccccc2)cc1,-122.0*
Cc1ccc(NC(=O)C2=C(O)c3sccc3N(C)S2(=O)=O)cc1,-101.2*
CSc1nsc(SCC(=O)Nc2ccc(C(C)=O)cc2)n1,-261.7*
Clc1cccc(N/N=C/c2ccc(N3CCOCC3)s2)c1,-167.4*
Cn1cnnc1SCC(=O)Nc1ccc2nc(SCc3ccccc3)sc2c1,-142.1*
N#Cc1cnc(SCCc2ccccc2)nc1N,-70.5*
COc1ccc(OCc2csc(N)n2)cc1,-116.6*
CN(C)c1ccc(C(=O)c2ccc(O)cc2O)cc1,-114.1*
COC(=O)c1ccc(COC(=O)c2cccnc2Cl)cc1,-68.3*
Cc1ccc(/C=N/Nc2ccccn2)s1,-149.3*
Cc1ccc(C(=O)NNc2cc(N3CCCC3)nc(N3CCCC3)n2)cc1,73.7
O=C(CCCc1cccs1)Nc1ccc2c(c1)OCO2,-182.0*
NS(=O)(=O)c1ccc(N/N=C/c2cn(-c3ccccc3)nc2-c2ccccc2)c([N+](=O)[O-])c1,-121.0*
CCCCOc1ccc(NC(=O)c2cnc(C)cn2)cc1,-112.9*
CSc1nnc2c(n1)OC(C)N(C(=O)c1ccccc1)c1ccccc1-2 (stereo not drawn),-65.2*
SMILES,aSyn UTR act
C/C(=N\Nc1ccccc1)c1cccc(N)c1,-91.7*
COc1cc2c(cc1OC)C(c1ccccc1)N(C(=O)c1cccc(S(C)(=O)=O)c1)CC2 (stereo not drawn),-67.1*
Cc1cc(/C(N)=N/OC(=O)c2ccc(Cl)cc2)no1,-200.9*
COc1ccc(OC)c(-c2csc(NC(=O)C3=NN(c4ccccc4)C(=O)CC3)n2)c1,-128.8*
COc1ccc2o/c(=N/NC(=O)c3cccs3)c(C(N)=O)cc2c1,-156.8*
CSc1ccc(NC(=O)Nc2cccn(Cc3ccccc3F)c2=O)cc1,-76.1*
c1ccc(CSc2nnc(-c3cccnc3)o2)cc1,-123.2*
Cc1ccccc1Nc1cc(C)c2c(O)cccc2n1,-105.0*
NC(=O)c1ccccc1NC(=O)CCc1ccccc1,-113.0*
CCc1ccc(C(=O)/C=C/c2ccc([N+](=O)[O-])o2)cc1,-151.3*
CSC1=NNC(c2ccc(C(C)(C)C)cc2)=NN1,-106.4*
CN(C)c1ccc(C(=S)NC2CCCCC2)cc1,-111.2*
Cn1cccc1C1NC(=O)c2c(sc3c2CCC(C(C)(C)C)C3)N1 (stereo not drawn),-97.1*
C#CCSc1nnc(-c2ccc(C)cc2)o1,-164.1*
O=C(CCN1C(=O)/C(=C/c2ccccc2Cl)SC1=S)NC1C=CS(=O)(=O)C1 (stereo not drawn),-70.6*
Cc1cc2nc(-c3ccc(SCc4ccccc4C#N)nc3)[nH]c2cc1C,-78.0*
CC(O)CN=c1cc(-c2ccccc2)oc2ccc(Cl)cc12 (stereo not drawn),-238.8*
Cc1occc1C(=O)N/N=C/c1ccccn1,-84.1*
COc1cccc(/C=N/NC(=O)c2ccoc2C)c1O,-70.6*
C(/C=C/c1ccco1)=N/N1CCN(c2ccccc2)CC1,-189.0*
CCOc1ccc2nc(/N=C/c3c(C)[nH]n(-c4ccccc4)c3=O)sc2c1,-144.3*
O=C(CCS(=O)(=O)c1ccccc1)N1CCN(c2ccc(F)cc2)CC1,-79.5*
CCc1ccc(NC(=O)CSc2nncn2-c2cccnc2)cc1,-119.2*
Cc1csc2nc(NC(=O)c3ccccc3)sc(=O)c12,-96.7*
CN(C)c1ccc(C2Nc3ccccc3C(=O)N2CCCN2CCOCC2)cc1 (stereo not drawn),-119.8*
SMILES,aSyn UTR act
c1ccc(-c2csc(N3CCOCC3)n2)cc1,-145.1*
O=C(Nc1ccc2c(c1)OCCO2)c1ccccc1,-98.0*
Cc1csc(NC(=O)COc2ccc3c(C)cc(=O)oc3c2)n1,-62.4*
Cc1ccc(NC(=O)C2CC2c2ccccc2)c([N+](=O)[O-])c1 (stereo not drawn),-88.0*
Cc1ccc(CC(=O)Nc2cccc(C)n2)cc1,-171.9*
Cc1cc(C(=O)NC2CCC(C)CC2)c(C)o1 (stereo not drawn),-109.5*
O=C(c1ccccc1)c1ccc(N2CCOCC2)c(F)c1,-144.8*
O=C(c1ccc(-c2nnc(-c3ccccc3)o2)cc1)N1CCCCCC1,-67.7*
Cc1cc(C(=O)N/N=C/c2cc(Cl)cc([N+](=O)[O-])c2O)c2ccccc2n1,-63.0*
Clc1ccc(-c2nnc(-c3ccccc3)o2)cn1,-153.0*
C/C(N)=C(/C#N)C(=O)COC(=O)c1cccc2ccccc12,-62.5*
CCCCC(=O)NC(c1ccc(N(C)C)cc1)c1ccc2cccnc2c1O (stereo not drawn),62.4
O=C(Nc1nccs1)c1ccc(Br)s1,-153.2*

# Screens (PubChem)
